Source: PubChem (National Center for Advancing Translational Sciences (NCATS))
L3MBTL1 inh = blocks human L3MBTL1; AID 485360; Q9Y468; AlphaScreen L3MBTL1–H3K9me1 peptide binding; actives 0.66% (n = 230,000); Potency, µM (doses to about 57.1 µM), for the others: at the highest dose activity, negative = inhibition, usual class: inhibitors; note: % is set by controls: 0 for no effect and ±100 for the full control effect; nearly all actives have a fitted effect of over 60% in size
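First, the protein-peptide complex forms for 30 min at room temperature (L3MBTL1 50 nM, biotinylated H3K9me1 peptide 75 nM). Next, compounds are pin-transferred and incubated 30 min. Finally, AlphaScreen beads are added and read after 30 min.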
JMJD2A Tudor inh = blocks the human JMJD2A Tudor domain; actives 4.4% (n = 390,000); Potency, µM (titrated, usually from 114 µM), for the others: at the top dose activity change, negative = inhibition, actives largely listed as inhibitors; AlphaScreen JMJD2A-Tudor / H3K4me3 peptide binding; note: % is set by controls: 0 for no effect and ±100 for the full control effect; nearly all actives have a fitted effect of over 50% in size
Sfp PPTase inh = Sfp phosphopantetheinyl transferase inhibition; Q9F4F7; Biochemical Sfp PPTase activity, qHTS; Potency, µM, for the others: largest response in the series, negative = inhibition, actives largely listed as inhibitors; actives 3.5% (n = 310,000);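 note: the enzyme is Sfp with the accession as filed and its product quenches rhodamine fluorescence; 0% = enzyme reaction without inhibitor and -100% = no enzyme wells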
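Sfp 15 nM + cpd, 15 min RT; start w/ rhodamine-CoA 5 uM, BHQ-2-YbbR 12.5 uM (final); 50 mM Hepes pH 7.6, 10 mM MgCl2, 0.01% NP-40, 0.01% BSA; read 525/598 nm at 0 and 30 min.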
BAZ2B inh = blocks human BAZ2B; AlphaScreen BAZ2B-H3K14Ac peptide displacement; Potency, µM (series often up to 114 µM), inactives show at the highest dose activity change, negative = inhibition, most hits filed as inhibitors; actives 4.4% (n = 360,000); note: % is set by controls: 0 for no effect and ±100 for the full control effect; nearly all actives have a fitted effect of over 60% in size
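BAZ2B 50 nM plus b-H3(5-23)K14Ac 50 nM, PBS pH 7.4/0.01% Tween-20, 30 min RT; compound added (max 110 uM), 30 min RT; streptavidin donor/Ni-chelate acceptor beads 10 ug/mL final, 20 min dark; AlphaScreen read.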
G9a block = G9a (human) methyltransferase inhibition. Q96KQ7. G9a H3K9 monomethylation, AlphaScreen, 2 h. Potency, µM (titrated, usually from 102 µM), inactives show at the highest dose activity, negative = inhibition, usual class: inhibitors. actives 8.8% (n = 350,000). AID 504332; note: % is set by controls: 0 for no effect and ±100 for the full control effect; nearly all actives have a fitted effect of over 75% in size
Target sequence (Q96KQ7 913-1193 limits assumed): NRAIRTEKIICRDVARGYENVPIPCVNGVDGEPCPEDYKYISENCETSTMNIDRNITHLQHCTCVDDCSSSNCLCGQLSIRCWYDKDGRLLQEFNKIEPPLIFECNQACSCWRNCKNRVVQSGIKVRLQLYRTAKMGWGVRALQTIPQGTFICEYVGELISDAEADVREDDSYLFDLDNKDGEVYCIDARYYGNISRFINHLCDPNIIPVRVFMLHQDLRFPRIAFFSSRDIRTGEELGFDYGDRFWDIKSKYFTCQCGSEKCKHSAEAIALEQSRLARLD
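Quantitative HTS format: methyltransferase activity on a biotin-tagged H3K9 peptide is measured by AlphaScreen, using a rabbit anti-monomethyl-H3K9 antibody with streptavidin donor and anti-IgG acceptor beads. Final levels are 20 nM enzyme, 500 nM peptide, 20 uM SAM; 2 h RT.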
HP1b chromo inh = inhibitors of HP1-beta chromodomain binding to methylated histone tails; AlphaScreen HP1-beta / biotin-H3K9me3 peptide binding; Potency, µM (titrated, usually from 114 µM), without a hit: at the top dose activity change, negative = inhibition, most hits filed as inhibitors; actives 0.56% (n = 390,000); note: nearly all actives have a fitted effect of over 70% in size
Target sequence (P83916 whole entry, looked up): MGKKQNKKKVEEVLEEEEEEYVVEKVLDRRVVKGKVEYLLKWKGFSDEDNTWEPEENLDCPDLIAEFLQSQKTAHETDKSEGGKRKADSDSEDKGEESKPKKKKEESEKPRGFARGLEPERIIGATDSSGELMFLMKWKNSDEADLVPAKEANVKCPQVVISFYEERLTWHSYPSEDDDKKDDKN
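HP1-beta protein (50 nM final) preincubated 30 min at room temperature with biotinylated H3(1-18)K9me3 peptide (50 nM) in PBS pH 7.4, 0.01% Tween-20, then compound added for 30 min. AlphaScreen streptavidin donor/nickel chelate acceptor beads (10 ug/mL final), 30 min dark, luminescence read.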
* = called active by the depositor; u = inconclusive; x = not tested or not shown; [ ] = dose if it differs, or a comment. The list is not random: actives were taken first. Their share in the collection is about 12%. Calls come from the whole dose curve; as a rule, active = well fitted curve in the direction sought with a large enough effect; inconclusive = small, poorly fitted or top-dose-only effect, or another doubt; inactive = no such curve, though single readings can be large; an effect the other way counts as inactive or inconclusive. Potency is the fitted concentration of half-maximal effect.

SMILES | L3MBTL1 inh | JMJD2A Tudor inh | Sfp PPTase inh | BAZ2B inh | G9a block | HP1b chromo inh
O=C1c2cccc(Cl)c2C(=O)c2c1cccc2N1CCCC1 | x | u | x | x | x | 22µM*
C/C(=N\Nc1ncc(Cl)cc1Cl)c1ccc(C#N)cc1 | u | -7% | 11% | -11% | -29% | 9%
CCOc1ccccc1N1CCN(C(=O)c2ccc3[nH]c4c(c3c2)CCCC4)CC1 | -28% | 45µM* | -12% | 40µM* | 40µM* | u
COc1ccc(C)cc1S(=O)(=O)Nc1cc2c3c(c1)CCN3C(=O)CC2 | -1% | 3% | x | 11% | -2%[0.501 µM] | 37%
COc1cccc(/C=C2/C(=O)NN(c3ccc(C)c(C)c3)C2=O)c1 | -4% | -31% | -23% | -27%[57.1 µM] | 45µM* | 8%
COC(=O)C1=C(C(=O)OC)C(c2cc(Cl)ccc2O)c2sc(=O)[nH]c2S1 (stereo unspecified) | -6% | u | 79µM* | u | 7.9µM* | -24%
Cc1ccc(/C=C/c2ccc(N(C)C)cc2)[n+](C)c1 | x | 25µM* | u | u | -48%[2.33 µM] | 6%
CCN(CC)C(=O)c1[nH]cnc1C(=O)Nc1ccc(Cl)cc1 | -3% | -33% | x | 50µM* | -3%[0.501 µM] | 37%
CNC(=O)c1[nH]cnc1C(=O)Nc1ccc(OC)cc1 | x | -17% | -9% | 79µM* | x | 17%
O=C(COC(=O)c1cncc(Br)c1)Nc1ccc(N2CCCCC2)cc1 | -10% | u | x | u | u | 4%
Cc1cc(C)c2sc(N3CCN(C(=O)c4ccc(N(C)C)cc4)CC3)nc2c1 | x | 40µM* | x | 20µM* | 22µM* | u
O=C(O)CN1C(=O)/C(=C\c2ccccc2OCc2ccc(F)cc2)SC1=S | x | u | 4% | -34% | 50µM* | -11%
Cc1[nH]c2ccccc2c1C(=O)C(=O)NC1CC(=O)N(c2ccc(F)cc2)C1 (stereo unspecified) | -5% | -12% | x | -38% | 50µM* | 16%
O=C(O)CSCc1cn2cc(Cl)ccc2n1 | x | u | -10% | -24% | 50µM* | -1%
C/C(=N\NC(=S)Nc1cccc(C)c1)c1cccc(N)c1 | -2% | u | 7% | u | u | u
COc1ccccc1C(=O)NCc1ccco1 | -6% | -16% | -2% | -11% | x | 23%
CCOC(=O)Cc1csc(SCc2nc3sc4c(c3c(=O)[nH]2)CCC4)n1 | x | -7% | 4% | -1% | -50%[59 µM] | 26%
CN(C)C(=O)c1ccc(-c2ccc3ncnc(N4CCNCC4)c3c2)cc1 | x | x | 27% | x | -5%[0.501 µM] | x
CC1C=CCCOC1c1ccccc1 (stereo unspecified) | x | x | 4% | x | x | x
Brc1ccc(-c2ccc(CNCCSc3nnnn3-c3ccccc3)o2)cc1 | x | -35% | x | 20µM* | 16µM* | 8%
COc1c(O)cc2oc(-c3ccc(O)cc3)cc(=O)c2c1O | x | -20% | -13% | -21% | 23%[59 µM] | 26%
CCCNC(=O)c1ccccc1NC(=O)c1nsc2ccccc12 | x | -12% | x | 2% | -1%[59 µM] | 37%[57 µM]
CN(C)c1ccc(CN(Cc2ccco2)C(=O)c2ccc(C(C)(C)C)cc2)cc1 | x | 13µM* | x | 11µM* | 11µM* | u
COc1ccc(C(=O)Sc2nncc3ccccc23)cc1 | -5% | u | 50µM* | 71µM* | 22µM* | 11%
Cc1oc(-c2ccc(Cl)cc2)nc1CN1CCCC(C(=O)N2CCOCC2)C1 (stereo unspecified) | x | -12% | 5% | -14%[57.1 µM] | u | 39%
SMILES | L3MBTL1 inh | JMJD2A Tudor inh | Sfp PPTase inh | BAZ2B inh | G9a block | HP1b chromo inh
COc1cc(C2Nc3ccccc3NC3=C2C(=O)CC(C)(C)C3)cc(OC)c1OC(C)=O (stereo unspecified) | 4% | -20% | 12% | 6% | 50µM* | 25%
Cc1cc(C)cc(NC(=O)c2ccc(S(=O)(=O)C(F)F)cc2)c1 | 5% | -9% | 21% | 7% | 50µM* | 28%
COc1ccccc1OCCNC(=O)C1CC(=O)N(c2cccc(SC)c2)C1 (stereo unspecified) | 2% | -28% | x | -7% | -21% | 34%
COC(=O)c1ccc(NC(=O)CN2CCOCC2)cc1 | 3% | -15% | 13% | 21% | 8%[59 µM] | 11%
CN(C)CCCN(C(=O)c1ccc(S(=O)(=O)N2CCc3ccccc32)cc1)c1nc2ccc(F)cc2s1 | x | u | u | u | 45µM* | u
CCCOc1ccc(/C=C2/C(=O)ON=C2C)cc1Cl | x | 6% | 50µM* | -10% | 28µM* | 17%
N#C/C(C(=O)NCc1ccco1)=C1/SC=C(c2ccccc2)N1c1ccccc1 | 0% | -7% | 0% | -3% | 16µM* | 35%
N#Cc1c2ccc(O)cc2n2ccccc12 | 36% | 36% | -5% | 19% | 4µM* | 85%
O=C(CSC1=NCCS1)Nc1ccnc2ccccc12 | 5%[11.4 µM] | -6% | 1% | -4% | 12%[12.7 µM] | 42%
CC(C)n1c(-c2ccc(N(C)C)cc2)nc2ccccc21 | -19% | 56µM* | -2% | 40µM* | 40µM* | u
Cc1oc(-c2ccc3c(c2)OCCO3)cc1C(=O)NC(CCC(=O)O)C(=O)O (stereo unspecified) | -10% | -11% | 18µM* | u | u | 46%
CCc1ccc(N2CC(C(=O)Nc3ccc(C)c(S(=O)(=O)N4CCOCC4)c3)CC2=O)cc1 (stereo unspecified) | x | -25% | 16% | 2% | -70%[59 µM] | 23%
O=C(CSc1nc2ncccc2[nH]1)NC1CCCC1 | 0% | 0% | u | 4% | 22µM* | -4%
COc1ccc(-c2nc3sc(CCNC(=O)Cc4ccccc4)c(C)n3n2)cc1 | x | -24% | x | 0% | 3.5µM* | 31%
Cc1ccc(C)c(NC(=O)Cn2c(=O)n(CCCS(=O)(=O)C3CCCCC3)c(=O)c3ccccc32)c1 | x | -11% | x | 14% | 21%[59 µM] | 21%
O=C(Nc1ccc([N+](=O)[O-])cc1)c1ccccc1F | x | 2% | 16% | -28% | -4% | 51%
CCOC(=O)c1cnc(-n2nc(C)cc2C)nc1N1CCOCC1 | 17% | -5% | -22% | 14% | 79µM* | 17%
